Reference: PubChem BioAssay (NCATS)
Results filed as inconclusive are left out. A call without a number means that no potency is given here. The source made the active and inactive calls. Calls follow the shape of the dose curve; as a rule, active = well fitted cell-killing curve with a large enough effect; inconclusive = small, poorly fitted or top-dose-only effect, or effect the other way; inactive = no such curve, though single readings can be large or run the other way.
Potency is read from the fitted curve at half-maximal effect.

Assay: Quantitative highthroughput screen to assess conditional lethalithy of SEM cells grown in Human Plasma-Like Medium with dialyzed fetal bovine serum (HPLM+ds) (AID 1963882); also: nearly all actives have a fitted effect of over 35% in size
Settings: SEM B-ALL cells in HPLM+ds, CellTiter-Glo viability, 48 h; series mostly up to 45.8 µM
Description: Assay Provider: Jason Cantor Ph.D.
Department of Biochemistry
University of Wisconsin-Madison, Madison, WI, USA
Chemical screening studies have identified drug sensitivities across hundreds of cancer cell lines but most putative therapeutics fail to translate. Discovery and development of drug candidates in models that more accurately reflect nutrient levels in human blood is a major challenge. Here we performed high-throughput screens in conventional versus Human Plasma-Like Medium (HPLM) to identify compounds that were "missed" when screening using the artificial culture condition. Sets of conditional anticancer compounds spanned phases of clinical development and included non-oncology drugs were assessed. […] We also traced conditional phenotypes for several chemotherapeutics to availability of HPLM-specific metabolites and confirmed others for compounds whose reported targets are encoded by nonessential genes. Our findings establish generalizable strategies for exploiting conditional lethality in HPLM to reveal therapeutic candidates and mechanisms of action in cancer cells.
Described herein are the results of each viability screens against three cell lines: NOMO1 (an acute myeloid leukemia cell line); P12-Ichikawa (a T-cell acute lymphoblastic leukemia); and SEM (a B-cell ALL). Each assay was screened using 3 different cell culture media: homemade human plasma-Like medium with 10% dialyzed fetal bovine serum (HPLM+ds); RPMI1640 with 10% untreated FBS and 5mM glucose (RPMI+s); and RPMI1640 with 10% dialyzed fetal bovine serum and 5 mM glucose (RPMI+ds).
PROTOCOL TABLE (as described by Inglese J, Shamu CE and Guy RK. 2007)
SEQUENCE No. (e.g., 1, 2, 3, etc.); […] (e.g., Cells, Incubation, Reagent, etc.); VALUE and DESCRIPTION.
1; Cells; 5 uL; white, solid bottom 1536-well Greiner assay plate.
2; Compounds; 23 nL; Kalypsis pin tool (Wako USA) equipped with a 1536-well pin head to transfer to the assay plates.
3; Incubation; 48 hours; 37C incubation.
4; Reagent; 3 uL; CellTiter Glo (Promega).
5; Incubation; 5 min, room temperature
6; Detection; Luminescence, Viewlux PerkinElmer.
NOTES (numbers refer to Sequence numbers above)
1. Briefly, 5 ul of cell reagent was dispensed using a Multidrop Combi Dispenser. The NOMO1 and SEM cells were plated at 500 cells/well and the P12-Ichikawa line at 1000 cells/well.
2. After seeding the cells, 23 nL of MIPE 4.1 library compounds (in DMSO) were added to each plate using a Kalypsys 1536 Pintool dispenser. Bortezomib at final concentration of […] and DMSO were added to each plate as positive and negative controls respectively. For each screen, MIPE 4.1 compounds were added over an eleven-point concentration range […] in 3-fold dilutions.
3. Each plate was covered with a stainless steel gasketed lid to prevent evaporation and incubated for 48 hour at 37C, 95% relative humidity, and 5% CO2.
4-5. Three microliter CellTilter-GloTM luminescent substrate mix (Promega) reagent was added to the assay plate and incubated at room temperature for 5 min.
6. The luminescence signal was measured using a ViewLux (PerkinElmer) multiplate reader with a 2 second exposure time per plate. Data for each compound were normalized as percent viability such that measurements for DMSO and the empty well controls in each plate were defined as 100% and 0%, respectively.
In the case of `NC1CC1c1ccccc1` (stereo not given), the Potency is reported as “inactive”.
With `N[C@@H](Cc1ccc(N(CCCl)CCCl)cc1)C(=O)O` the Potency was 4180 nM (active).
With `CC=C(C)C(=O)O[C@H]1C(C)=C2[C@@H]3OC(=O)[C@@](C)(O)[C@@]3(O)[C@@H](OC(=O)CCC)C[C@](C)(OC(C)=O)[C@@H]2[C@@H]1OC(=O)CCCCCCC` the Potency was 59 nM (active).
For `COc1cccc2c1[C@]13CCN(CC4CC4)[C@H](C2)[C@]1(OC)CCC(=O)C3`, the Potency was “inactive”.
In the case of `O=P1(NCCCl)OCCCN1CCCl` (stereo not given), the Potency is reported as 18700 nM (active).
With `COc1ccc2c(c1)[C@]13CCCCC1C(C2)N(C)CC3` (stereo not given in full) the Potency was “inactive”.
In the case of `CCC1(c2ccc(N)cc2)CCC(=O)NC1=O` (stereo not given), the Potency is reported as “inactive”.
With `O=c1[nH]c2ccc(Cl)cc2c(N[C@@H]2CN3CCC2CC3)c1-c1nc2ccccc2[nH]1` the Potency was 41.8 nM (active).
In the case of `Clc1ccccc1C(c1ccccc1)(c1ccccc1)n1cccn1`, the Potency is reported as “inactive”.
In the case of `CC(C)[C@H]1C(=O)N[C@H](CO)Cc2c[nH]c3cccc(c23)N1C`, the Potency is reported as “inactive”.
In the case of `C=C[C@@H]1CN2CCC1C[C@@H]2[C@@H](O)c1ccnc2ccccc12` (stereo not given in full), the Potency is reported as “inactive”.
For `C[C@@H]1[C@@H](CC(C[C@H]2O[C@@H]3O[C@]4(C)CC[C@@H]5[C@H](C)CC[C@@H]([C@H]2C)[C@@]35OO4)C[S+](=O)([O-])c2ccc(COC(=O)N(C)C)cc2)O[C@@H]2O[C@]3(C)CC[C@H]4[C@H](C)CC[C@@H]1[C@@]24OO3` (stereo not given in full), the Potency was 743 nM (active).
In the case of `CC=C(C)C(=O)N[C@@H](c1ccccc1)[C@@H](O)C(=O)O[C@H]1C[C@@]2(O)[C@@H](OC(=O)c3ccccc3)[C@@H]3[C@]4(OC(C)=O)CO[C@@H]4C[C@H](O)[C@@]3(C)C(=O)[C@H](OC(C)=O)C(=C1C)C2(C)C`, the Potency is reported as “inactive”.
For `C[C@@H]1C[C@@H]([C@H](O)CC2CC(=O)NC(=O)C2)C(=O)[C@@H](C)C1`, the Potency was 418 nM (active).
In the case of `CC[C@@]1(O)C(=O)OCc2c1cc1n(c2=O)Cc2cc3ccccc3nc2-1`, the Potency is reported as 46.9 nM (active).
For `O=C(NCC1CCOCC1)c1cnc(Nc2ccc(Cl)cc2Cl)nc1C(F)(F)F`, the Potency was “inactive”.
With `CN(C)CCc1ccc(O)cc1` the Potency was “inactive”.
With `CCN(CC)C(=O)c1ccc(C2=CC3(CCNCC3)Oc3cccc(O)c32)cc1` the Potency was “inactive”.
In the case of `COc1ccc(C(=O)c2c(C)n(CCN3CCOCC3)c3ccccc23)cc1`, the Potency is reported as “inactive”.
For `CC(O)(CS(=O)(=O)c1ccc(F)cc1)C(=O)Nc1ccc(C#N)c(C(F)(F)F)c1` (stereo not given), the Potency was “inactive”.
For `CN[C@@H]1Cc2cccc3[nH]c(=O)n(c23)C1`, the Potency was “inactive”.
With `C1=C2CCCN[C@H]2[C@@H]2C[C@H]1[C@@H]1CCCCN1C2` the Potency was “inactive”.
For `O=C1C=CC[C@@H]2[C@H]3CCCN4CCC[C@@H](CN12)[C@@H]34`, the Potency was “inactive”.
With `CCNC(=O)C[C@@H]1N=C(c2ccc(Cl)cc2)c2cc(OC)ccc2-n2c(C)nnc21` the Potency was 935 nM (active).
In the case of `CC(=Cc1csc(C)n1)[C@@H]1C[C@H]2O[C@@H]2CCC[C@H](C)[C@@H](O)[C@@H](C)C(=O)C(C)(C)[C@@H](O)CC(=O)O1`, the Potency is reported as “inactive”.
For `Cc1sc2c(c1C)C(c1ccc(Cl)cc1)=N[C@@H](CC(=O)OC(C)(C)C)c1nnc(C)n1-2`, the Potency was 166 nM (active).
In the case of `CC(=O)N(C)c1cccc(-c2ccnc3c(C(=O)c4cccs4)cnn23)c1`, the Potency is reported as “inactive”.
For `O=C(Oc1ccc([N+](=O)[O-])cc1)N1CCC(C(O)(c2ccc3c(c2)OCO3)c2ccc3c(c2)OCO3)CC1`, the Potency was “inactive”.
For `O=P1(N(CCCl)CCCl)NCCCO1` (stereo not given), the Potency was 9350 nM (active).
With `CCCC(C)(COC(N)=O)COC(=O)NC(C)C` (stereo not given) the Potency was “inactive”.
In the case of `CCN1C[C@]2(OC(=O)c3ccccc3NC(C)=O)CC[C@H](OC)[C@@]34[C@H]5CC6[C@@H](OC)C[C@](O)(C(C[C@@H]23)[C@@H]14)[C@@]5(O)[C@@H]6OC`, the Potency is reported as “inactive”.
For `COc1cc(OC)c(OC)cc1C=O`, the Potency was “inactive”.
For `CC(=Cc1csc(C)n1)[C@@H]1C[C@H]2O[C@]2(C)CCC[C@H](C)[C@@H](O)[C@@H](C)C(=O)C(C)(C)[C@@H](O)CC(=O)O1`, the Potency was “inactive”.
With `COc1cc2cc(c1Cl)N(C)C(=O)C[C@H](OC(=O)C(C)C)[C@]1(C)O[C@H]1[C@H](C)[C@@H]1C[C@@](O)(NC(=O)O1)[C@H](OC)C=CC=C(C)C2` the Potency was “inactive”.
In the case of `Cc1cccc(C)c1NC(=O)CN1CCCC1=O`, the Potency is reported as “inactive”.
With `CC(C)(O)C(=O)Nc1ccc([N+](=O)[O-])c(C(F)(F)F)c1` the Potency was “inactive”.
With `O=C(O)c1nn(Cc2ccc(Cl)cc2Cl)c2ccccc12` the Potency was “inactive”.
For `CC(C)[C@]12O[C@@H]1[C@@H]1O[C@]13[C@]1(O[C@H]1C[C@@H]1C4=C(CC[C@@]13C)C(=O)OC4)[C@H]2O`, the Potency was 1.2 nM (active).
With `O=c1[nH]c2ccccc2n1CCCN1CCC(n2c(=O)[nH]c3cc(Cl)ccc32)CC1` the Potency was “inactive”.
For `C[C@H]([C@H](O)CCC(C)(C)O)[C@H]1CC[C@@]2(O)C3=CC(=O)[C@@H]4C[C@@H](O)[C@@H](O)C[C@]4(C)[C@@H]3CC[C@]12C`, the Potency was “inactive”.
